# Bioassay records as filed in PubChem BioAssay.
# Only some compounds are listed: those with a hit (about 3.1% of all), similar ones and a draw of the others.
# TrxR1 substrate – qHTS Assay for Substrates of Mammalian Selenoprotein Thioredoxin Reductase 1 (TrxR1): qHTS; 0.01% of 390,000 active; purified TrxR1 substrate turnover, NADPH consumption readout; Potency, µM (titrated, usually from 114 µM), for the others: at the highest dose activity change, negative = substrate turnover; AID 588456, 2011; also: % is scaled to controls: 0 for no effect and ±100 for the full control effect; nearly all actives have a fitted effect of over 50% in size
#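 Rat TrxR1, dispensed at 90 nM, was prereduced with 400 uM NADPH (final) for 5 min at ~22 deg C, then incubated with compound 15 min before 400 uM selenite. A first-read NADPH fluorescence drop versus no-compound background flagged substrates.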
# Mito fusion act – qHTS Assay for Small Molecule Inhibitors of Mitochondrial Division or Activators of Mitochondrial Fusion; S. cerevisiae fusion-defective mutant growth rescue, CellTiterGlo 48 h; Potency, µM (doses to about 46.1 µM), inactives show at the highest dose growth rescue (activation), hits mostly activators; 0.23% of 320,000 active; AID 485298, 2010; also: % of control where 0% means no effect; nearly all actives have a fitted effect of over 45% in size
#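 Yeast fusion mutant, YPEG (non-fermentable carbon), compound, 48 h at 37C non-permissive; CellTiterGlo added, 10 min RT, luminescence read. Rescued growth = division inhibition.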
# A549 viability – Nrf2 qHTS screen for inhibitors: counterscreen for cytotoxicity | AID 504648, 2011 | Potency, µM (top dose mostly 46 µM), for the others: at the top dose activity change, negative = cytotoxicity, hits mostly inhibitors | 0.16% of 390,000 active | A549 ARE-Fluc cells, CellTiter-Fluor viability, 18-24 h; also: % is scaled to controls: 0 for no effect and ±100 for the full control effect
#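 A549 ARE_Fluc cells in 5% FBS OPTI-MEM were exposed to compounds in concentration-response for 18-24 h at 37 deg C. Viability was read by CellTiter-Fluor fluorescence (Ex 405/Em 525) after 30 min, before the luciferase read.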
# mIDH1 inhibitor – qHTS for Inhibitors of mutant isocitrate dehydrogenase 1 (IDH1): qHTS; Isocitrate dehydrogenase [NADP] cytoplasmic (Homo sapiens), O75874; IDH1-R132H enzyme, NADPH consumption, diaphorase/resazurin fluorescence; Potency, µM (titrated, usually from 76.6 µM), for inactives: at the top dose activity change, negative = inhibition, usual class: inhibitors; 0.093% of 390,000 active; AID 602179, 2012; also: % is scaled to controls: 0 for no effect and ±100 for the full control effect; nearly all actives have a fitted effect of over 65% in size
# Target sequence (O75874 whole entry R132H, stated change not applied): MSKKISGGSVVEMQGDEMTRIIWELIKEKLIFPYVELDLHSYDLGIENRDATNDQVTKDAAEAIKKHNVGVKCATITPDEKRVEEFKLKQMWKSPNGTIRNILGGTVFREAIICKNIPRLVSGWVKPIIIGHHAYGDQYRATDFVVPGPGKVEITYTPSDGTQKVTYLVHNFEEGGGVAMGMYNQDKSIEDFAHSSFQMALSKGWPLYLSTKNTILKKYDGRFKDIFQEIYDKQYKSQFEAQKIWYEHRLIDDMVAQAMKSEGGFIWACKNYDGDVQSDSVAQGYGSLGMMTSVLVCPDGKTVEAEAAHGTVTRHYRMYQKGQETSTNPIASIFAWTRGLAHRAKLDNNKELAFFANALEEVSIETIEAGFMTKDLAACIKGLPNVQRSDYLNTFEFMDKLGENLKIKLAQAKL
#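 IDH1-R132H (0.5 ug/mL) preincubated 30 min with compound, then NADPH (0.016 mM) and alpha-KG (2 mM) added; 80 min at RT, pH 7.5. Remaining NADPH coupled via diaphorase/resazurin to fluorescence (540/590 nm); concentration-response curves normalized to no-enzyme control.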
# Nrf2 block – Nrf2 qHTS screen for inhibitors. A549 ARE-Fluc reporter, luciferase luminescence, 18-24 h. Potency, µM (series often up to 46 µM), for inactives: at the top dose activity change, negative = inhibition, actives largely listed as inhibitors. 2.1% of 360,000 active. AID 504444, 2011; also: % is scaled to controls: 0 for no effect and ±100 for the full control effect; nearly all actives have a fitted effect of over 60% in size
#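 A549 ARE_Fluc cells, 5000/well, 5% FBS OPTI-MEM; compounds in dose-response, 18-24 h at 37 °C/5% CO2; CellTiter-Fluor viability read (Ex 405/Em 525), then BugLite luciferase luminescence = Nrf2 activity.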
# TrxR1 inh – qHTS Assay for Inhibitors of Mammalian Selenoprotein Thioredoxin Reductase 1 (TrxR1): qHTS. Thioredoxin reductase 1, cytoplasmic (Rattus norvegicus), O89049. recombinant rTrxR1, NADPH fluorescence consumption, selenite substrate. Potency, µM (highest dose often 114 µM), without a hit: at the top dose activity change, negative = inhibition, actives largely listed as inhibitors. 1% of 390,000 active. AID 588453, 2011; also: % is scaled to controls: 0 for no effect and ±100 for the full control effect; nearly all actives have a fitted effect of over 65% in size
#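 Rat TrxR1 (90 nM in the dispensed reagent) was pre-reduced with 400 uM NADPH for 5 min at room temperature, then incubated with compound for 15 min. After 400 uM selenite was added, NADPH fluorescence (Ex 340/Em 450 nm) was followed for 8 min.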
# * marks the source's active call; other numbers are inactive results; ? = inconclusive; / = no result shown; [ ] = another dose, or the depositor's remark. Calls follow the shape of the dose curve; as a rule, active = well fitted curve in the direction sought with a large enough effect; inconclusive = small, poorly fitted or top-dose-only effect, or another doubt; inactive = no such curve, though single readings can be large; an effect the other way counts as inactive or inconclusive. Potency is read from the fitted curve at half-maximal effect.
SMILES,TrxR1 substrate,Mito fusion act,A549 viability,mIDH1 inhibitor,Nrf2 block,TrxR1 inh
Cc1ccc(/C(O)=C2/C(=O)C(=O)N(CCN3CCOCC3)C2c2ccccn2)cc1 (stereo not drawn),-1.7%,2.9%,2.1%,7.2%,18.4%,?
O=C(CN1CCN(c2ccc(F)cc2)CC1)c1ccc2c(c1)OCO2,4.2%,-0.1%,-1.4%,3.0%,10.6%,25.1µM*
CC1CC(C)CN(C(=O)C(C)N2CCN(S(=O)(=O)c3ccc(C(F)(F)F)cc3)CC2)C1 (stereo not drawn),-3.5%,/,?,3.9%,18.4µM*,10.7%
CCOc1cc(/C=N/NC(=O)CSc2nncn2C)ccc1OC(=O)c1ccc(Cl)cc1,8.3%[57.1 µM],-10.8%,3.4%,8.3%,20.6µM*,14.8%[57.1 µM]
O=C(CSc1nnc(Cn2nnc3ccccc32)o1)N(Cc1ccc(F)cc1)c1ccccc1,8.1%[57.1 µM],8.5%,?,2.3%,5.8µM*,11.3%
Nc1c(C(=O)Nc2ccc(F)cc2)sc2nc(-c3ccco3)ccc12,8.0%[57.1 µM],5.6%,15.6%,9.2%,-6.3%,?
Cc1noc(/C=C/c2ccco2)c1S(=O)(=O)N1CCC(C(=O)Nc2ccc(F)c(Cl)c2)CC1,-8.2%,/,5.4%,4.7%,?,-8.1%
CNCCc1cnc(CCC(c2ccccc2)c2ccccc2)[nH]1,1.3%[57.1 µM],?,/,/,/,1.3%[57.1 µM]
Cc1cccc(NC(=O)c2nc(S(C)(=O)=O)ncc2Cl)c1,11.2%[57.1 µM],/,?,6.9%,/,7.08µM*
COc1cc(C(Nc2ccccn2)c2ccc3ccc(C)nc3c2O)cc(OC)c1O (stereo not drawn),-6.0%,-8.9%,-6.0%,-15.3%,-12.3%,1.26µM*
[O-]/C(=C(\C(=S)Nc1ccc(SC(F)F)cc1)[n+]1ccccc1)c1cc(Cl)ccc1Cl,-9.9%,-4.1%,?,-0.5%,20.6µM*,18.9%[57.1 µM]
NC(=O)C1CCN(C(=O)c2ccccc2NC(=O)c2nsc3ccccc23)CC1,-5.5%[57.1 µM],/,18.7%,1.6%,/,-13.6%[57.1 µM]
O=C1c2cccnc2C(=O)N1CO,10.3%[57.1 µM],1.4%,-2.2%,4.6%,/,14.1%[57.1 µM]
CCc1nonc1NC(=O)COc1ccc(Cl)c(C)c1,3.4%,8.8%,0.0%,0.0%,1.0%,10.5%
COc1ccc(/C=C2/C(=O)ON=C2c2ccccc2)cc1OC,7.5%,-2.6%,-12.7%,-2.3%,6.5%,31.6µM*
CC(C(=O)Nc1ccccc1)c1ccc(-c2ccccc2)c(F)c1 (stereo not drawn),-13.6%,3.4%,-29.9%,-2.9%,10.3µM*,-10.3%
COc1ccc2cc3cc(C(=O)NCc4ccco4)oc3nc2c1,263.5%,-2.6%,-24.6%,-5.5%,5.17µM*,?
COc1ccc(C2=Nn3c(nnc3-c3cccc(OC)c3OC)SC2)cc1,/,/,-6.8%,/,14.9%,/
COc1cc(C=O)ccc1OCCCOc1ccccc1C(=O)O,-2.1%[57.1 µM],5.4%,10.7%,-3.8%,8.2µM*,-18.5%[57.1 µM]
CCc1cccc(CC)c1NC(=S)NCCc1ccc(O)c(O)c1,-8.5%,4.0%,-1.2%,-0.8%,14.8%,6.31µM*
C=CCn1cccc(C(=O)Nc2ccc(Cl)cc2)c1=O,-5.6%,?,-1.4%,-3.5%,?,-2.2%
COc1ccc(N2CCN(S(=O)(=O)c3ccc(Br)s3)CC2)cc1,-7.6%,4.47µM*,-8.2%,3.5%,-29.8%,-5.0%
COc1cccc(CNC(=O)c2nn(-c3ccc(C)cc3)c(=O)c3c2c2ccccc2n3C)c1,22.6%,/,8.4%,-2.8%,23.2%,14.9%
COc1cc(O)ccc1-c1nc2cc(C)ccn2c1Nc1ccccc1C,83.6%,/,-2.7%,5.4%,5.1%,-32.0%
